In the supplement of paper PMC6555819:

Test system: VDR:RXRa (NR concentration 270 nM, RXRa partner concentration 90 nM)
Assay: PBM binding z-score (relative to random genomic background probes); higher = stronger binding; sequences stand for … in GC…GCGATTGACAGCGTAGAATGAAGG
Procedure: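 Protein-binding microarray (Agilent 4x180K custom design, double-stranded 60-nt probes: 5' GC cap, 34-nt variable region, 24-nt constant primer region; full probe sequence given). Purified or IVT nuclear receptor:RXRα heterodimers (3:1 NR:RXRα, mostly 270:90 nM) or homodimers were incubated for 1 h in PBS with 2% milk and no ligand, then detected with Alexa488 antibodies. Fluorescence from o1-orientation probes (~5 replicates averaged) was converted to z-scores against 500 random hg19 background probes. Variable regions are seed direct-repeat (DR0–DR5) sites, all their single-nucleotide variants and half-site ablations.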

Sequence | PBM binding z-score
CCTCCTGGGCCAAAGGTCATTGATTCCAATGCTC | 4.75
CAAACTAGGTCAAGAGGTCAAAGCCCGCTTCCCG | 5.9
TCTTGTAGATCAAAGGTTGAGAAAGCCGAAGCCT | 0.408
ACTATTAGTTGACACGAGGGCAACCGATAGGTTG | 1.4
ATCGGAAGGTCGTGAGGTGAGTATACAGAAAGGC | 2.1
CGTCCAAGGTCAAAGGGCAGTGAAGAGATGACGG | 4.65
ATATGTAGGTTAGCTCGGGTCATTCAGACTAGGC | 3.96
ATCAAAAGGTCGACGAGGTGAGTATACACCGTTT | 5.4
AGAACAAGGGCAATGAGTTGATAGCACGGGTGGC | 4.7
CCAGACATGTGAAAGGTAACTCAGTCTGGTACGC | 0.207
TCTTGTAGATCAAAGATTAAGAAAGCCGAAGCCT | 0.389
GCTGCTAGGTCAACTGATGGTCAGCCAAAGCTCG | 1.58
TAGCCAAGGTCATTGGGCCAGTATAGTACGCATC | 4.87
TCTAGTTGGTCACGAAGGTCACACACGACGGGTA | 4.98
AGAATGAGGTTATACGAAGATCAGGGAAGAAAGT | 1.13
ATATGTCGGTTAAGGGTCATTCAGGTTGGTTCGC | 5.48
TCATATAGGTAAGCAGGTGAAAGTCCGTAAGTTA | 0.388
TGAATGAGATTAAAGATCAGGGAACGTGGCGTCG | -0.176
CAAACTAGGACACGAAAGGTCAAAGTCGAATGAC | 4.78
TCTTGTAGACCAGCAGGTTAAGAAAGCTGGCCAA | 0.209

Sequence | PBM binding z-score
CTCGAAAGGTCGTGCACAGGTGAGTATACCAAAC | 3.8
TCATATAGGTAAACAGGTGAAAGCCCGTAAGTTA | 1.15
CGTATTAGTTGACCATAAGGGCAACCGAAGCTCG | 0.396
GCAGACAGGCGAAACGCAGGTAACTCAGGGTGGC | -0.853
TTACCAAGGTGAAACGTCGTTGATGCACGCCTTG | -0.243
TCTATCAGTTGAAGGGCAACCGACGAGTCCGTTT | 1.07
CCGACTGGGGCAAGTTTACCATAACGCACAGCCA | 0.191
TGGATGAGGTTATAAGATCAGGGAACGTTGCAAA | 1.04
AGTCAAAGCTCACTAGGTAACGTAAGATTCAGCT | -0.551
GCGACTGGGCCAAAGCAGGTTACCATAAGGTTGG | -0.513
AGTCAAAGTTCACTCGGTAACGTAAGATTCAGCT | 4.31
GCGTATAGGTAATACAAGGTGAAAGTCCGATTGT | 0.306
TCTGCTAGGTCAACGATGGTTAGCTAATCTGCTA | 1.26
ATATGTCGGTTAGCTGGGGTCATTCAGACTAGGC | 5.12
AATTCAGGGTCATCGTAGGCCAGAGTACGCACAG | 5.7
ATACCAAGGTGATCGTTAGGTCGTTGATACTAAC | 0.566
AATACAGGGTCATCGTAGGCCAGAGTACGCACAG | 5.37
CCTGCTAGGTCAATGGTCAACTAAAGCAGCTCGC | 1.25
CAAACTAGGTCACGAAAGGTCCAAGTCGAATGAC | 3.82
CCAGACAGGTGAGAGGGTAACTCAGCCTCGATTA | -0.0785
